Data from PubChem BioAssay AID588852 (The Scripps Research Institute Molecular Screening Center, 2011).
In all, about 360,000 compounds went through this assay and about 4,600 (1.3%) were called active. The full list was thinned out, with actives kept by preference. A number with no mark means an inactive call.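 The calls were made as follows: active = percent inhibition above its own plate's cutoff, namely the mean of that plate's compound wells plus 3 SD; inactive = the rest.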

These compounds were tested against Muscarinic acetylcholine receptor M1 (Homo sapiens) (UniProt P11229) (assay: CHRM1 blockers of acetylcholine calcium response – CHO-K1 cells, Fluo-8 calcium fluorescence, 1536-well, primary screen (AID 588852;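 also: peak over basal fluorescence ratio during 140 s after agonist addition; 0% = ACh EC80 plus DMSO and 100% = DMSO alone without agonist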)). Settings: CHO-K1 hM1, Fluo-8 calcium fluorescence, ACh EC80 antagonist; at 3 µM; hits give high values.
Chain of Muscarinic acetylcholine receptor M1 (Homo sapiens) (P11229 whole entry, looked up): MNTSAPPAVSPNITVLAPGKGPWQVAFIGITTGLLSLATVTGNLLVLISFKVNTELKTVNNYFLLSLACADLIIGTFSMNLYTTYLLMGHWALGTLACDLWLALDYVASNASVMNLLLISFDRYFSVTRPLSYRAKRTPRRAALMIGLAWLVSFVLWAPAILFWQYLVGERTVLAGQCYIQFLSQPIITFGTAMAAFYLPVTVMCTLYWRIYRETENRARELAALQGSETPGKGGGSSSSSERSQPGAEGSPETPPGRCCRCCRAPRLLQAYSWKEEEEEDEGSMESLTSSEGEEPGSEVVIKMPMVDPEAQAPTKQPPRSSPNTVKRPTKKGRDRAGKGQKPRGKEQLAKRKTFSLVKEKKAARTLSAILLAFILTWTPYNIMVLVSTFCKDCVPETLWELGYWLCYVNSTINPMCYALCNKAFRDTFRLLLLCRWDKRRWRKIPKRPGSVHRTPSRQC
`COc1ccc(-c2cc(NC=O)c3ncc(-c4cc(OC)c(OC)c(OC)c4)n3c2)c(OC)c1` was tested, and the inhibition was 5.71%. With `CCN(CC)CCNC(=O)c1ccc(NC(=O)c2c(F)cccc2Cl)cc1` the inhibition was -0.98%. With `COC(C)(C)[C@]12CC(O)(C(C)C)ON1[C@H]1CCCCC1N2O` (stereo partly specified) the inhibition was 2.96%. Compound `Cc1ccc2c(Cl)c(C(=O)NCCCn3ccnc3)sc2c1` has an inhibition of -10.2%. In the case of `CCN(CCCNC(=O)CSc1cc(=O)n(C)c2cc(Cl)ccc12)Cc1ccccc1`, the inhibition was 2.6%. `CN(C)C(=O)c1cccc(-c2cnc3sc(NCc4ccc5c(c4)OCO5)nn23)c1` gave an inhibition of -4.01%. For `O=c1c2c(ncn1Cc1ccccc1)nc1n2CCC1`, the inhibition was -9.57%. In the case of `COc1ccc(NC(=O)/C(N=Nc2cccc(S(=O)(=O)Nc3ccc(SC(F)F)cc3)c2)=C(\C)O)cc1`, the inhibition was -7.35%. For `Cc1nn(Cc2ccc(C(=O)N3N=C(C(F)F)CC3(O)C(F)F)cc2)c(C)c1[N+](=O)[O-]` (stereo unspecified), the inhibition was -0.52%. `CCN1CCN(CCCCOc2ccccc2F)CC1` was tested, and the inhibition was -2.84%. With `Cc1ccc(C)c(S(=O)(=O)N2CCN(c3ncnc4sccc34)CC2)c1` the inhibition was 34.7% (active). `O=C(COc1ccc(Cl)cc1)NC(=S)Nc1ccccc1N1CCOCC1` showed an inhibition of 1.11%. `COc1cc(C2OC(c3cc(OC)c(OC)c(OC)c3)C(C)C2C)cc(OC)c1OC` (stereo unspecified) showed an inhibition of 0.63%. Work on `COc1ccccc1N1CCN(c2ncnc3sc(C)c(-c4ccccc4)c23)CC1` yielded an inhibition of -8.38%. With `CCC(=O)Nc1ccc2c(c1)nc(CCN1CCN(c3ccccn3)CC1)n2C` the inhibition was 41.9% (active). `CCOC(=O)c1ccc(NC(=O)CS(=O)(=O)c2cn(CC)c3ccccc23)cc1` was tested, and the inhibition was -2.75%. With `CCCCCCCCCCOC(=O)Cn1c(COc2ccc(C)cc2)[n+](C)c2ccccc21` the inhibition was 30.8%. In the case of `O=C(CN1CCN(c2ccccc2O)CC1)NC(=O)NCc1ccccc1`, the inhibition was -3.68%. `CCN1C(=O)[C@H]2[C@@H](c3ccccc3)N[C@]3(CCCN(Cc4ccc(C)cc4)C3=O)[C@H]2C1=O` showed an inhibition of -5.93%. In the case of `Cc1ccc(SCC(=O)N2CCN(c3ccc(F)cc3)CC2)cc1`, the inhibition was 1.11%. With `CC(=O)Nc1ccc(-c2csc(NC(=O)Nc3ccccc3)n2)cc1` the inhibition was 38.3% (active). `O=C(CSc1nc2ccccc2c(=O)n1CCCO)NC1CC1` was tested, and the inhibition was -2.1%. Work on `CCCN(CCC)S(=O)(=O)c1cc2c(cc1Br)CCN2C(=O)CC` yielded an inhibition of -3.69%. For `Cc1cc2oc(=O)cc(CN(C)Cc3ccccc3)c2cc1Cl`, the inhibition was -3.35%. For `CCOC(=O)C1CCN(Cc2ccc(-c3ccccc3)cc2)CC1`, the inhibition was 25.5%. For `C/C(=N\NC(=O)c1ccc2ccccc2c1)c1cccnc1`, the inhibition was -15.4%. For `C/C(=N\NC(=S)NCc1ccccc1)C1CCCCC1`, the inhibition was -9.74%. Compound `CC(=O)N[C@@H](C)C(=O)N1CCC(n2nccc2NC(=O)CCCc2ccccc2)CC1` has an inhibition of -3.58%. `Cc1cccc(N2CCN(Cc3c(C)n(C)n(-c4ccccc4)c3=O)CC2)c1C` was tested, and the inhibition was 12.1%. `Cc1ccc(NC(=O)[C@H](Cc2ccccc2)NC(=O)CC[C@H]2O[C@@H](n3ccc(=O)[nH]c3=O)[C@H](O)[C@@H]2O)cc1C` gave an inhibition of -1.88%. `CC(=O)Nc1ccc(-c2cn3cccnc3n2)cc1` showed an inhibition of -2.56%. For `NC(=O)c1nsc(C(=O)N(CC(=O)NCc2ccc(F)cc2)Cc2ccco2)c1N`, the inhibition was -9.5%. Compound `COc1ccc(-c2cc(C(=O)NCCCN3CCCC3=O)c3ccccc3n2)cc1OC` has an inhibition of 19.9%. With `COc1ccccc1C(=O)Nc1ccnn1C1CCN(C(=O)C(C)(C)C)CC1` the inhibition was 47.4% (active). For `COc1ccc(-c2csc3ncnc(N4CCN(S(=O)(=O)c5ccccc5C#N)CC4)c23)cc1`, the inhibition was -2.61%. In the case of `Cc1csc2nc(COC(=O)c3cccc(N(C)C)c3)cc(=O)n12`, the inhibition was 6.38%. For `CN(C)CCNC(=O)c1cccc(-c2cnc3c(NC=O)cc(-c4cccc(C(F)(F)F)c4)cn23)c1`, the inhibition was 2.76%. In the case of `CC1=C2C(=O)OC(c3ccoc3)C2(C)CCC1` (stereo unspecified), the inhibition was -3.46%. `CCCn1c(C2CCCN2c2nc(-c3ccc(C)cc3)cs2)nc2cc(Cl)c(N3CCCCC3)cc21` (stereo unspecified) gave an inhibition of -10.7%. Work on `Cc1ccn2c(=O)c(C(=O)NCCC3=CCCCC3)c(O)nc2c1` yielded an inhibition of -8.96%. Compound `O=S(=O)(c1cccs1)N1CCN(CCOc2ccccc2)CC1` has an inhibition of -13.2%. `CC(C)(O)C#Cc1ccc(CNC[C@H]2O[C@@H](n3cnc4c(=O)[nH]c(N)nc43)[C@H](O)[C@@H]2O)s1` was tested, and the inhibition was 3.48%. With `C=CCn1c2c(c3ccccc31)CCC2` the inhibition was 3.67%. Compound `Cc1cc(OC(=O)c2ccc(Cl)cc2)cc(=O)n1C` has an inhibition of -25.4%. In the case of `c1ccc2c(c1)CSc1sccc1C2=C1CCNCC1`, the inhibition was 99.6% (active). In the case of `COc1cccc(NC(=O)Nc2nnc(N3CCCCC3C)s2)c1` (stereo unspecified), the inhibition was -9.08%. Work on `CC(=O)Nc1ccc(Nc2ncnc3c2nnn3Cc2ccccc2Cl)cc1` yielded an inhibition of -1.5%. `CN(Cc1ccccc1F)C(=O)C(Cc1ccccc1)NC(=O)c1ccccc1` (stereo unspecified) was tested, and the inhibition was 33.5% (active). Work on `CC[C@@H](C)[C@@H]1CN([C@@H](C)CN2CCC[C@H]2CN2C(N)=NC[C@H]2C(C)C)C(=N)N1CCc1ccc(Cl)c(Cl)c1` yielded an inhibition of 16.5%. Work on `O=C(c1cc(Cl)cc(Cl)c1)N1CCC(=O)N(C(COCc2ccccc2)Cc2ccccc2)CC1` (stereo unspecified) yielded an inhibition of 7.3%. `CCC(=O)Nc1cc(C(F)(F)F)ccc1N1CCCC1` gave an inhibition of 3.67%. Work on `O=C(NCCCn1ccnc1)C1CCCN(S(=O)(=O)c2cc(Cl)ccc2Cl)C1` (stereo unspecified) yielded an inhibition of 5.3%. Compound `COc1ccc(CN2CCCC(C(=O)N3CCCCC3)C2)cc1` (stereo unspecified) has an inhibition of 5.19%. For `COc1ccccc1N1CCN(CCCCOc2ccc(F)cc2)CC1`, the inhibition was 30.4% (active). With `CCn1ccnc1CN(C)C(=O)c1ccc2nc(Cc3ccc(OC)cc3)oc2c1` the inhibition was 56.1% (active). `O=S(=O)(Nc1ccc(Oc2ncccn2)c(Cl)c1)c1ccc(F)cc1` gave an inhibition of -16.8%. In the case of `COc1cc(C=C(OC(C)=O)c2ccc3c(c2)OCO3)cc(OC)c1OC`, the inhibition was 17.2%. `COc1ccc(C(CCN(Cc2ccc(OC)c(OC)c2)C(=O)CCl)c2ccccc2)cc1` (stereo unspecified) showed an inhibition of -0.77%. `CCOC(=O)C1=CCC(c2ccc(F)cc2)N(S(=O)(=O)c2ccc(C)cc2)C1` (stereo unspecified) was tested, and the inhibition was 34% (active). `C=C(C)c1cccc(C(C)(C)NC(=O)NCCN(CC)CC)c1` was tested, and the inhibition was 82.6% (active). With `COc1ccc(C(=O)NC2CC(C)(C)Cc3c2cnn3-c2ccccc2C)o1` (stereo unspecified) the inhibition was 0.26%. `CC1CCCCN1CCCNC(=O)Cn1ncc2c([nH]c3ccccc32)c1=O` (stereo unspecified) showed an inhibition of 3.02%. `CCn1c(C(C)C)n[nH]c1=S` gave an inhibition of -7.45%. `CN(C(=O)CN1C(=O)NC(C)(CCc2ccccc2)C1=O)c1ccccc1` (stereo unspecified) showed an inhibition of -11.9%. `COc1ccccc1NC(=S)N1CCC(NC(=O)C23CC4CC(CC(C4)C2)C3)CC1` gave an inhibition of -7.97%. Work on `CCOc1ccc(NC(=O)c2ccc(NC(=O)COC(=O)c3ccc(NC(=O)CC#N)cc3)cc2)cc1` yielded an inhibition of 7.32%. Work on `COc1ccc(CN(C)C(=O)Cc2c[nH]c3ccccc23)c(OC)c1OC` yielded an inhibition of -18.1%. In the case of `O=[N+]([O-])c1ccc(CN2CC(N3CC=CC3)CS2(=O)=O)cc1` (stereo unspecified), the inhibition was 7.78%. For `Cc1nnc(NC2=NCCCCC2)o1`, the inhibition was 4.98%. For `O=C(NNS(=O)(=O)c1ccc(Cl)cc1)C1CCN(Cc2ccccc2)CC1`, the inhibition was 57.4% (active). Compound `CSCCC(NC(=O)c1ccco1)C(=O)NCCc1ccc(F)cc1` (stereo unspecified) has an inhibition of 4.11%. Work on `O=C(NCCCn1ccnc1)c1cc2c(s1)CCCC2` yielded an inhibition of -5.2%. With `Cc1ccc(Cc2c(-c3ccco3)nc3ccc(Cl)cn23)cc1` the inhibition was -22.8%. With `O=C(NCc1ccc2c(c1)OCO2)c1cc2c(s1)CS(=O)(=O)C2` the inhibition was 4.31%. In the case of `Cn1ccnc1SCC(=O)Nc1ccc2c(c1)OCCO2`, the inhibition was -13.9%. Work on `Cc1ccc(-c2c3c(=O)n(C)c(=O)n(C)c3cn2-c2ccccc2O)cc1` yielded an inhibition of 7.07%. In the case of `COc1ccc(C(=O)NC2CCCc3c2cnn3-c2cccc(C)c2C)c(OC)n1` (stereo unspecified), the inhibition was 46.9% (active). In the case of `Cc1cccc(NC(=S)N2CCC(c3nc4ccccc4s3)CC2)c1`, the inhibition was 6.88%. For `Cc1ccc2nc(NC(=O)CSc3nc(=O)n(CCCN(C)C)c4c3CCC4)sc2c1`, the inhibition was 8.16%. `CN1CCC(OC(=O)COc2ccc(Cl)cc2Cl)CC1` was tested, and the inhibition was 51.8% (active). `CC1CCN(CCCn2c(SCC(=O)NC3CCCC3)nc3ccccc3c2=O)CC1` was tested, and the inhibition was 31.2% (active). With `CN1CCN(C2Cc3ccc(Cl)cc3Sc3ccc(F)cc32)CC1` (stereo unspecified) the inhibition was 60% (active). `Cc1cc(OCC(=O)NC2CCN(C)CC2)ccc1[N+](=O)[O-]` gave an inhibition of -1.71%. In the case of `CC(=O)NC(CC(=O)Nc1cccc(S(=O)(=O)N2CCCC2)c1)c1ccccc1` (stereo unspecified), the inhibition was 3.34%. `CN[C@H]1C[C@H]2c3cc(Oc4ccccc4C)ccc3CCN2C(=O)[C@H]1[C@H](C)O` was tested, and the inhibition was -8.68%. In the case of `Cn1cncc1COC(=O)c1ccc(Cl)cc1`, the inhibition was 88.4% (active). In the case of `O=C(CCN1CCN(c2ccccc2)CC1)NNC(=S)Nc1ccccc1`, the inhibition was 17.2%. `CCCN1C2CCCC1CC(NC(=O)c1cccc(OC)c1)C2` (stereo unspecified) gave an inhibition of -14.2%. `N#C[C@]1(S(=O)(=O)c2ccccc2)C[C@@H]2ON=C(c3cccc(Br)c3)[C@@H]2C1` was tested, and the inhibition was 33.5% (active). `CCOc1ccc(OCc2ccc(C(=O)N(C)c3ccccc3)o2)cc1` showed an inhibition of -7.87%. `COc1ccc(/C=C/C(=O)c2c(O)cc(OC)cc2OC)cc1` showed an inhibition of 4.93%.
